Shown are actives, neighbours in structure and some others; about 19% of the full set was active somewhere.
TDP1 cell CPT – DT40-hTDP1 cell growth loss with CPT; chicken DT40 Tdp1-/-;hTDP1 cells + 20 nM CPT, ATP luminescence, 48 h; hit rate 12% among 420,000; AID 686979; Potency, µM (top dose mostly 46.2 µM), inactives show at the highest dose activity change, negative = growth inhibition, usual class: inhibitors; also: potency is read from the fitted curve at half-maximal effect; nearly all actives have a fitted effect of over 55% in size
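Cell growth measured by CellTiter-Glo luminescence after a minimum 48 h, 37 C compound exposure with 20 nM CPT in Tdp1-knockout DT40 cells stably expressing hTDP1, seeded 400/well; qHTS titration format.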
HT1080 IDH1KD tx – kills HT-1080 cells with IDH1 knockdown; HT-1080 IDH1 knockdown viability, ATP luminescence, 48 h; hit rate 2% among 360,000; Potency, µM (top dose mostly 46.1 µM), for inactives: top-dose activity, negative = toxicity, actives largely listed as cytotoxic;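 also: potency is read from the fitted curve at half-maximal effect; 0% = DMSO wells and -100% = cell-free medium wells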
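HT-1080-IDH1KD cells (IDH1 knocked down), 750/well in RPMI with 5% FBS, treated with compound 48 h at 37 degrees C. Viability by CellTiter-Glo luminescence, normalised to DMSO and no-cell wells; concentration-response curves classed.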
DT40 TDP1 no CPT – qHTS for Inhibitors of human tyrosyl-DNA phosphodiesterase 1 (TDP1): qHTS in cells in absence of CPT. hit rate 15% among 420,000. Potency, µM (doses to about 46.2 µM), for inactives: top-dose activity change, negative = growth inhibition, actives largely listed as inhibitors. DT40 Tdp1-/- hTDP1 cells, no CPT, ATP luminescence, 48 h; also: potency is read from the fitted curve at half-maximal effect; nearly all actives have a fitted effect of over 55% in size
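No-CPT arm: Tdp1-/-;hTDP1 DT40 cells (400/well) plus compounds, incubated ≥48 hr at 37 °C. Readout CellTiter-Glo luminescence.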
IL1B secr inh – inhibitors of inflammasome signaling (IL-1 beta secretion) | activity change, % at 57.5 µM | hit rate 4.7% among 360,000 | THP-1 LPS/ATP IL-1B secretion, AlphaLISA, 16 h; active compounds read low; in the data active = activity change below about -50%; inconclusive = mostly about -30% to -49%
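THP-1 cells pretreated 1 hr with compounds (up to 57.5 uM final), then stimulated with LPS (250 ng/mL final) plus ATP (1.25 mM final); secreted IL-1B measured by AlphaLISA after 16 hr, decreased signal indicating inhibition.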
HT1080NT lethal – kills 2HG-producing HT-1080-NT fibrosarcoma cells. HT-1080-NT fibrosarcoma viability, CellTiter-Glo ATP luminescence, 48 h. Potency, µM (titrated, usually from 46.1 µM), inactives show at the top dose activity, negative = less viability, most hits filed as cytotoxic. hit rate 1.6% among 360,000. AID 686970;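 also: NT is the 2HG producing partner of a matched IDH1 knockdown line; potency is read from the fitted curve at half-maximal effect; 0% = DMSO-treated cells and -100% = media-only wells without cells; nearly all actives have a fitted effect of over 55% in size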
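Compounds were tested in concentration-response format on HT-1080-NT cells for 48 hours at 37 degrees C. Cell viability came from CellTiter-Glo luminescence; curves were classified by r2, response magnitude and activity.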
ELG1 repair inh – blocks ELG1-dependent DNA repair in HEK293T cells. HEK293T ELG1-luciferase reporter, luminescence, 16 h; DNA damage induced by 5-fluorouridine. hit rate 2.3% among 330,000. Potency, µM (series often up to 46.1 µM), inactives show at the top dose activity change, negative = inhibition, most hits filed as inhibitors. AID 504467; also: potency is read from the fitted curve at half-maximal effect; nearly all actives have a fitted effect of over 55% in size
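Quantitative HTS, concentration-response format. 2,000 cells/well co-treated with 5-fluorouridine and compound, 16 hr in 5% CO2 at 37 °C; ONE-Glo luminescence read after 30 min.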
Starred values were filed as active, the others as inactive; i = inactive; ? = inconclusive; nt = not tested or not shown; [ ] = remark or other dose. Unless noted, calls follow the shape of the dose curve; as a rule, active = well fitted curve in the direction sought with a large enough effect; inconclusive = small, poorly fitted or top-dose-only effect, or another doubt; inactive = no such curve, though single readings can be large; an effect the other way counts as inactive or inconclusive. Unless noted, % is scaled to controls: 0 for no effect and ±100 for the full control effect.

SMILES	TDP1 cell CPT	HT1080 IDH1KD tx	DT40 TDP1 no CPT	IL1B secr inh	HT1080NT lethal	ELG1 repair inh
Cc1ccccc1OCCNC(=O)CSc1ccc(C(F)(F)F)cc1[N+](=O)[O-]	-7.5%	-4.2%	?	?	-13.3%	3.7%
Cc1nn(CCCC(=O)Nc2cc(C(F)(F)F)ccc2Cl)c(=O)c2c1sc1ccccc12	-24.3%	nt	-2.3%	nt	nt	nt
Cc1ccc(NCc2ccccc2O)cc1C	?	-8.8%	-28.5%	-15.5	-16.3%	?
CC[C@]1(c2cccc(C)c2)C(=O)N(C(=O)OC)N1C(=O)OC	5.17µM*	12.2%	13µM*	-105.0*	12.1%	?
CCC1CCCCN1C(=O)c1ccc(OC)c(OC2CCN(C(C)C)CC2)c1 (stereo not given)	-12.9%	-1.0%	0.1%	-10.2	13.1%	27.4%
O=C(O)c1nn(CCOc2c(Cl)cccc2Cl)c(=O)c2ccccc12	?	?	?	20.9	-24.0%	?
Cc1ccc(CNC(=O)CCCN2C(=O)CCn3nc(-c4cccn4C)cc32)cc1	-18.7%	nt	?	nt	nt	nt
CCN(CC)CCNC(=O)c1ccc(NC(=O)C2CCN(c3ncnc4sc(C)c(C)c34)CC2)cc1	18.4µM*	?	23.1µM*	-8.3	?	?
COc1ccc(C(=O)N/N=C/c2sc3ccccc3c2O)cc1	2.59µM*	?	3.66µM*	9.4	?	?
CN(C)c1ccc(N2C(=NC(=O)COc3ccccc3)SC3CS(=O)(=O)CC32)cc1 (stereo not given)	-2.2%	1.9%	-1.4%	0.0	1.6%	?
O=C(NCCc1ccccc1)C1(c2cccs2)CCOCC1	-15.3%	nt	-22.9%	nt	nt	nt
O=C(NCc1ccco1)c1ccc2c(c1)N(Cc1ccccc1)C(=O)CS2	?	-3.4%	?	-2.5	-14.6%	?
O=C(CNC(=O)c1cccs1)OCc1c(F)cccc1Cl	30.0%	17.9%	4.6%	4.9	23.7%	2.9%
CCc1nc2ccc(C(=O)Nc3cc(-c4ccccc4)ccc3OC)cn2c1N(C)Cc1nccs1	13µM*	23.1µM*	9.2µM*	-79.9*	?	nt
COc1ccc(NC(=O)c2c(NCc3ccc(N(C)C)cc3)sc3c2CCC3)cc1	13µM*	nt	10.3µM*	nt	nt	nt
CCN=C1S/C(=C\c2ccc(O)c(OCC)c2)C(=O)N1CC	25.9µM*	-24.3%	20.6µM*	i	-17.6%	?
COc1ccc(-c2cc(C(=O)Nc3nc4c(C)cccc4s3)c3ccccc3n2)cc1OC	16.4µM*	?	20.6µM*	-3.2	-9.1%	?
c1ccc(Oc2c3ccccc3nc3ccccc23)cc1	?	?	20.6µM*	11.1	?	-12.8%
CC1CCc2sc(C(=O)NCc3ccccn3)cc2C1 (stereo not given)	18.4µM*	-0.5%	16.4µM*	-14.3	-5.4%	?
O=C(COc1ccc([N+](=O)[O-])cc1Cl)NCCN1C(=O)CSC1=O	0.3%	1.4%	-0.1%	6.6	0.9%	13.2%
O=C(Nc1nnc(N2CCCCCC2)s1)Nc1cc(F)ccc1F	-23.6%	nt	?	nt	nt	nt
O=S(=O)(c1ccc(=S)[nH]c1)N1CCCC1	?	-0.9%	?	7.3	-7.3%	?
Cc1ccc(S(=O)(=O)c2nc(-c3cccc(C)c3)oc2N2CCCCC2)cc1	?	nt	23.1µM*	nt	nt	nt
O=C(Cn1c(=O)c2cccn2c2ccc(F)cc21)Nc1cccc(F)c1	-6.9%	nt	-22.6%	nt	nt	nt
COc1cccc(NC(=O)C2(C)CCN2C(=O)CCc2ccc(Cl)cc2Cl)c1 (stereo not given)	?	-18.1%	?	-19.9	-18.5%	nt
Oc1ccccc1/C=N/Nc1cc(N2CCCC2)nc(N2CCCC2)n1	11.6µM*	-11.9%	11.6µM*	-103.2*	-2.3%	?
COc1ccc(CNCc2ccncc2)c(OC)c1	6.6%	-13.7%	-21.5%	24.4	-0.2%	-2.0%
CS(=O)(=O)/C(C#N)=C/c1cccn1S(=O)(=O)c1cccc2ccccc12	16.4µM*	-3.3%	16.4µM*	28.8	11.0%	nt

Screening results (PubChem)
